Records with an inconclusive call do not appear. Active and inactive are the calls of the source. How the source made its calls, unless noted: active means hit-call score of the fitted dose curve at least 0.9, where 1 is the maximum; inactive means score below 0.9.

For assay [1], the target named is Paired box protein Pax-6 (Homo sapiens) (UniProt P26367). Nature of the assay: ATG_Pax6_CIS: Attagene CIS-FACTORIAL HepG2 Assay for human Paired Box 6 (PAX6) (AID 2282956). The settings on record: HepG2 CIS-FACTORIAL PAX6 reporter transcription, RNA readout; actives raise or lower the signal. An outline of the steps:
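Values derive from bidirectional curve fitting of reporter mRNA signal relative to DMSO. HepG2 cells bearing transfected cis-regulated MRTUs were exposed for 24 h; transcripts were read by RT-PCR and capillary electrophoresis.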

Assay [2] can be described thus: ATG_PXRE_CIS: Attagene CIS-FACTORIAL HepG2 Assay for human Pregnane X Receptor Element (PXRE) (AID 2282957). The settings on record: HepG2 Attagene CIS-FACTORIAL PXRE reporter, mRNA; actives raise or lower the signal. The method, boiled down: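 Bidirectional activity, baselined to DMSO, derived from reporter mRNA fluorescence (RT-PCR plus capillary electrophoresis) in HepG2 cells bearing cis-promoter reporter units, 24 h exposure.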

A short description of assay [3]: ATG_PPRE_CIS: Attagene CIS-FACTORIAL HepG2 Assay for human Peroxisome Proliferator-activated Response Element (PPRE) (AID 2282958). The settings on record: HepG2 PPRE cis-element reporter, Attagene transcription factor profiling; actives raise or lower the signal. An outline of the steps:
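HepG2 cells transiently transfected with multiplexed cis-element reporter units measure endogenous transcription factor activity. After 24 h compound exposure, reporter mRNA is quantified by RT-PCR, 6-FAM labeling, HpaI digestion and capillary electrophoresis; bidirectional fits are made against DMSO baseline.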

The nature of assay [4]: ATG_RORE_CIS: Attagene CIS-FACTORIAL HepG2 Assay for human RAR-related Orphan Receptor Element (RORE) (AID 2282959). The conditions noted are these: HepG2 Attagene cis-factorial RORE reporter, mRNA; actives raise or lower the signal. The method, boiled down: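 HepG2 cells transiently transfected with multiple cis-element reporter transcription units, exposed to chemical for 24 h. Reporter mRNA quantified by RT-PCR, 6-FAM primer-extension labeling, HpaI digestion and capillary electrophoresis; bidirectional fit versus DMSO baseline.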

The nature of assay [5]: ATG_Sox_CIS: Attagene CIS-FACTORIAL HepG2 Assay for human SRY-box transcription factor (SOX) (AID 2282960). The conditions noted are these: HepG2 Attagene cis-factorial SOX reporter, mRNA; actives raise or lower the signal. The method, boiled down:
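HepG2 cells transiently transfected with cis-element-driven multiple reporter transcription units, dosed 24 h; reporter mRNA measured by RT-PCR, FAM labelling, HpaI digestion and capillary electrophoresis. Bidirectional fit versus DMSO baseline.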

Assay [6] deals with Transcription factor Sp1 (Homo sapiens) (UniProt P08047). Kind of assay: ATG_Sp1_CIS: Attagene CIS-FACTORIAL HepG2 Assay for human Specificity Protein 1 (Sp1) (AID 2282961). The conditions noted are these: HepG2 Sp1 cis-reporter transcription, actives raise or lower the signal. The method, boiled down:
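HepG2 cells transiently transfected with multiple reporter transcription units driven by cis-regulatory elements; Sp1-responsive reporter mRNA measured 24 h after dosing by RT-PCR and capillary electrophoresis fluorescence, fitted bidirectionally against DMSO baseline.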

The target in assay [7] is Signal transducer and activator of transcription 3 (Homo sapiens) (UniProt P40763). Kind of assay: ATG_STAT3_CIS: Attagene CIS-FACTORIAL HepG2 Assay for human Signal Transducer and Activator of Transcription 3 (STAT3) (AID 2282963). The settings on record: HepG2, Attagene cis-factorial STAT3 reporter transcription; actives raise or lower the signal. An outline of the steps:
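Readout is reporter transcript quantified by RT-PCR and capillary electrophoresis, with 6-FAM primer extension and HpaI digestion. Total RNA is taken 24 h after dosing transiently transfected HepG2 carrying cis-regulated reporter units. Bidirectional fit against DMSO.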

Assay [8] in a line: ATG_TA_CIS: Attagene CIS-FACTORIAL HepG2 Assay for human TA Basal Promoter (AID 2282964). The conditions noted are these: HepG2 Attagene CIS-factorial TA basal promoter reporter; actives raise or lower the signal. The method, boiled down: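 HepG2 cells transiently transfected with multiple reporter units under cis promoter elements, reporting endogenous transcription factor activity; this endpoint tracks the TA basal promoter as background control. Reporter mRNA after 24 h dosing measured by RT-PCR/capillary electrophoresis; bidirectional fits versus DMSO.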

Assay [9] can be described thus: ATG_TCF_b_cat_CIS: Attagene CIS-FACTORIAL HepG2 Assay for human T-Cell-Factor with beta-catenin (TCF/b-cat) (AID 2282965). The conditions noted are these: HepG2 TCF/beta-catenin cis-reporter transcription, actives raise or lower the signal. An outline of the steps: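 Endogenous transcription factor activity is captured through cis-promoter reporter constructs transiently introduced into human HepG2 liver cells. Induced reporter mRNA is measured after 24 h and fitted bidirectionally relative to DMSO.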

Assay [10] is described as follows: ATG_TAL_CIS: Attagene CIS-FACTORIAL HepG2 Assay for human TAL Basal Promoter (AID 2282966).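 Further: background control endpoint measuring basal TAL promoter reporter mRNA not a specific factor.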 The conditions noted are these: HepG2 Attagene cis-factorial TAL promoter reporter; actives raise or lower the signal. The method, boiled down: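 Human hepatoma HepG2 cells, transfected with promoter-regulated reporter units, were treated 24 h. Reporter transcript levels, measured through RT-PCR and capillary electrophoresis, were fitted for gain or loss relative to DMSO.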

The nature of assay [11]: ATG_TGFb_CIS: Attagene CIS-FACTORIAL HepG2 Assay for human Transforming Growth Factor (TGF) (AID 2282967). The settings on record: HepG2 Attagene CIS TGFb reporter, mRNA transcription; actives raise or lower the signal. An outline of the steps: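 HepG2 cells transiently transfected with cis-promoter-driven multiple reporter units measure endogenous TF activity; reporter mRNA quantified at 24 h by RT-PCR, FAM labeling, HpaI digestion and capillary electrophoresis. Bidirectional fit vs DMSO.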

Assay [12] can be described thus: ATG_VDRE_CIS: Attagene CIS-FACTORIAL HepG2 Assay for human Vitamin D Receptor Element (VDRE) (AID 2282968). The settings on record: HepG2 VDRE cis-reporter transcription, actives raise or lower the signal. The method, boiled down:
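Readout is VDRE-driven reporter mRNA reflecting endogenous factor activity in human HepG2 cells, sampled 24 h post-dose. Quantification used labelled RT-PCR products separated by capillary electrophoresis; bidirectional analysis relative to DMSO.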

The target in assay [13] is Nuclear receptor subfamily 1 group I member 3 (Homo sapiens) (UniProt Q14994). Nature of the assay: ATG_CAR_TRANS: Attagene TRANS-FACTORIAL HepG2 Assay for human Constitutive Androstane Receptor (CAR) (AID 2282969; active means hit-call score of the fitted dose curve at least 0.9, where 1 is the maximum;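 further: activators raise reporter mRNA above DMSO so AC50 marks induction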). The settings on record: HepG2 Attagene TRANS-FACTORIAL CAR reporter. The method, boiled down:
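Signal is reporter mRNA induction relative to DMSO, measured 24 h after dosing by RT-PCR with fluorescent primer extension and capillary electrophoresis. Human HepG2 liver cells carried transiently transfected chimeric NR-Gal4/GAL4-UAS reporter constructs.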

Assay [14] concerns the target Estrogen receptor (Homo sapiens) (UniProt P03372). Kind of assay: ATG_ERa_TRANS: Attagene TRANS-FACTORIAL HepG2 Assay for human Estrogen Receptor alpha (ERa) (AID 2282970; active means hit-call score of the fitted dose curve at least 0.9, where 1 is the maximum). The settings on record: HepG2 Attagene TRANS ERa GAL4 reporter, mRNA. The method, boiled down: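 Signal derives from fluorescence of labelled reporter PCR fragments separated by capillary electrophoresis. HepG2 cells transiently carrying multiple GAL4-UAS reporter units were treated 24 hours, and induction above DMSO baseline was fitted as activity.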

The target of assay [15] is X-box-binding protein 1 (Homo sapiens) (UniProt P17861). Kind of assay: ATG_Xbp1_CIS: Attagene CIS-FACTORIAL HepG2 Assay for human X-box Binding Protein 1 (XBP1) (AID 2282972). The conditions noted are these: HepG2 XBP1 cis-element reporter, Attagene multiplex; actives raise or lower the signal. The method, boiled down:
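Human hepatoma HepG2, cis-element reporter system, 24 h treatment; mRNA quantified by RT-PCR/CE fluorescence; fit relative to DMSO.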

Assay [16] in a line: ATG_GAL4_TRANS: Attagene TRANS-FACTORIAL HepG2 Assay for GAL4 (Internal Marker) (AID 2282976; active means hit-call score of the fitted dose curve at least 0.9, where 1 is the maximum). The settings on record: HepG2 Attagene TRANS GAL4 internal marker reporter. An outline of the steps:
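Liver HepG2 line bearing multiplexed GAL4-UAS reporter constructs; 24 h chemical treatment. Transcripts were quantified as fluorescent fragments on capillary electrophoresis after RT-PCR and HpaI cut, with activity fitted upward from DMSO.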

Assay [17] can be described thus: ATG_SREBP_CIS: Attagene CIS-FACTORIAL HepG2 Assay for human Sterol Regulatory Element Binding (SREBP) (AID 2282962). The settings on record: HepG2 Attagene cis-factorial SREBP reporter, mRNA; actives raise or lower the signal. An outline of the steps:
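Values derive from bidirectional curve fitting with DMSO as baseline. The underlying measurement is reporter mRNA from cis-element-regulated units in transiently transfected HepG2, quantified by RT-PCR and capillary electrophoresis after 24 h exposure.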

Assay [18] can be described thus: ATG_M_19_TRANS: Attagene TRANS-FACTORIAL HepG2 Assay for M19 Transcription Factor (Internal Marker) (AID 2282974; active means hit-call score of the fitted dose curve at least 0.9, where 1 is the maximum). The settings on record: HepG2 Attagene TRANS-FACTORIAL M19 internal marker reporter. The method, boiled down: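 HepG2 cells transiently transfected with multiple GAL4-UAS reporter transcription units were exposed to chemicals for 24 h. Reporter mRNA was read by RT-PCR, 6-FAM primer extension, HpaI digestion and capillary electrophoresis; gain of signal fitted relative to DMSO.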

Estrogen receptor (Homo sapiens), sequence (P03372 whole entry, looked up, the tested form may be a part): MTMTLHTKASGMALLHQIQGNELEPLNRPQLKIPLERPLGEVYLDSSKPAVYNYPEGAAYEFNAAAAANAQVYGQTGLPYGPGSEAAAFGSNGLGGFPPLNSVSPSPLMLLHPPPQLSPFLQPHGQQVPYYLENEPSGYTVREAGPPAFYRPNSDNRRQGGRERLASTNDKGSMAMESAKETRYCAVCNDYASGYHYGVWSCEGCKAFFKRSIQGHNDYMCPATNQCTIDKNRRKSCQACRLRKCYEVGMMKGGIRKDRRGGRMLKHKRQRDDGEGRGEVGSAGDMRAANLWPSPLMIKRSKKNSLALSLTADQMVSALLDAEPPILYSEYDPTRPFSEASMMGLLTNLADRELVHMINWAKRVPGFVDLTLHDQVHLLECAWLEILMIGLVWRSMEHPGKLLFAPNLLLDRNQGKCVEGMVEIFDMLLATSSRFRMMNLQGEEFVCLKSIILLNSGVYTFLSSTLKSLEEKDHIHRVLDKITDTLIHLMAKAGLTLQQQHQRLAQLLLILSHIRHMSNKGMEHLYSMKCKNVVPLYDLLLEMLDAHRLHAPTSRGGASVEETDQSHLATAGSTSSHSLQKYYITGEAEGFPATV
Paired box protein Pax-6 (Homo sapiens), sequence (P26367 whole entry, looked up): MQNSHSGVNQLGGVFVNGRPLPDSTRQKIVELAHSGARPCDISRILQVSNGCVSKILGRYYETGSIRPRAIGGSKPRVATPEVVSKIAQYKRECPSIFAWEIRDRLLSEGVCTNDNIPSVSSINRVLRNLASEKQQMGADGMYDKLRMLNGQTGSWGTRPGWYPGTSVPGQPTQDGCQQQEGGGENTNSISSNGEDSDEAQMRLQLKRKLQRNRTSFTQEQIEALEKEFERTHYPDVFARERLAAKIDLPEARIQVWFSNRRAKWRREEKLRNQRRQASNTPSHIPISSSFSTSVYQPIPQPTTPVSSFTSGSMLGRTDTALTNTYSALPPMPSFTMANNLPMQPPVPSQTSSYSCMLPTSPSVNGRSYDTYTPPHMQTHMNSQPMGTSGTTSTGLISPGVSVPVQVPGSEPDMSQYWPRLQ
X-box-binding protein 1 (Homo sapiens), sequence (P17861 whole entry, looked up): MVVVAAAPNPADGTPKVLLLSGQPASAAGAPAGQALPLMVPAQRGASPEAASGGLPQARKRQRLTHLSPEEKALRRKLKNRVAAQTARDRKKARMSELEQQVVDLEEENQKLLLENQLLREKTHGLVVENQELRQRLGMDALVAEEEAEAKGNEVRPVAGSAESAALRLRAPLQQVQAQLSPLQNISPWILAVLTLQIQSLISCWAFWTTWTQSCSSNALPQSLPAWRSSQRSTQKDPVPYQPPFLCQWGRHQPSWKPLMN
Transcription factor Sp1 (Homo sapiens), sequence (P08047 whole entry, looked up): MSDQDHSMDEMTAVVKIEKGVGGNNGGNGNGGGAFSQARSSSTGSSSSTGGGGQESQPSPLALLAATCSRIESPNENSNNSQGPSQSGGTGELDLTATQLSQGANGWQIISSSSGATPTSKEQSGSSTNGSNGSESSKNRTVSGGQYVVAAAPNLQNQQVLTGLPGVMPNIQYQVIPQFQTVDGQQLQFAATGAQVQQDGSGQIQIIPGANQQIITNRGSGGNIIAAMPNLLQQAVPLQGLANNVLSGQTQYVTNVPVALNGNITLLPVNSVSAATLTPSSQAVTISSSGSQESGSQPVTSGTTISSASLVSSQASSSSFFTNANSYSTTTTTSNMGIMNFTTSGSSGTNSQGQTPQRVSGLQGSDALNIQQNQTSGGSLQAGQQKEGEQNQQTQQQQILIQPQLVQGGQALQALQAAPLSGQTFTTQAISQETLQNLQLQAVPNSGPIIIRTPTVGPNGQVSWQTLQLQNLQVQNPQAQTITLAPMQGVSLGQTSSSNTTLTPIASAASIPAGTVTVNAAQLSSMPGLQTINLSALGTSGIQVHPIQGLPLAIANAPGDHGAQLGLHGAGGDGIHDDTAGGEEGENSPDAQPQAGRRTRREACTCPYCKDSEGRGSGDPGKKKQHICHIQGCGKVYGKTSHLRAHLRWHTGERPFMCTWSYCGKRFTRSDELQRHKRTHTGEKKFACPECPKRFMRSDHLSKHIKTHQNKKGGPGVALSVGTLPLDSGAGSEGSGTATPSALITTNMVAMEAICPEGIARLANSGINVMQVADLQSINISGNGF
Signal transducer and activator of transcription 3 (Homo sapiens), sequence (P40763 whole entry, looked up): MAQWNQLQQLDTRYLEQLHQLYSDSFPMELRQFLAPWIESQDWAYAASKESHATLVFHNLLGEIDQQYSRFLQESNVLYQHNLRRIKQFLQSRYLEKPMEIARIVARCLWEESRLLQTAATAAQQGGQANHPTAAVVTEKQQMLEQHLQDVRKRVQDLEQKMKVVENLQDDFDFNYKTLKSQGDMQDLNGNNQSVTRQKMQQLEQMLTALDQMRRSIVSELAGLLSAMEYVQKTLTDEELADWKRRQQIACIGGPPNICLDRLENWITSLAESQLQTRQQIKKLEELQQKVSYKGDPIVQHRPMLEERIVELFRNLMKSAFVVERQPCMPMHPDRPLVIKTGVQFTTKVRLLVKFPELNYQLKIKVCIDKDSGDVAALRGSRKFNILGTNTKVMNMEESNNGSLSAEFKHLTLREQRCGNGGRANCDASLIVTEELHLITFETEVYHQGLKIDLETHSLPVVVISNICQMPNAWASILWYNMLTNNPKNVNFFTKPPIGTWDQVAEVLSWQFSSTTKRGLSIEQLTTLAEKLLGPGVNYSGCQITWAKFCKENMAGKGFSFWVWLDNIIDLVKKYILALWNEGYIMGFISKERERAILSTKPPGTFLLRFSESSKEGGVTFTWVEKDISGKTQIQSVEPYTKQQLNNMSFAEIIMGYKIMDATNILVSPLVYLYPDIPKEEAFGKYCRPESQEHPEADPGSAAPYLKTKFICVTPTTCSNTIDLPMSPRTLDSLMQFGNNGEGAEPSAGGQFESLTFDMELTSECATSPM
Nuclear receptor subfamily 1 group I member 3 (Homo sapiens), sequence (Q14994 whole entry, looked up, the tested form may be a part): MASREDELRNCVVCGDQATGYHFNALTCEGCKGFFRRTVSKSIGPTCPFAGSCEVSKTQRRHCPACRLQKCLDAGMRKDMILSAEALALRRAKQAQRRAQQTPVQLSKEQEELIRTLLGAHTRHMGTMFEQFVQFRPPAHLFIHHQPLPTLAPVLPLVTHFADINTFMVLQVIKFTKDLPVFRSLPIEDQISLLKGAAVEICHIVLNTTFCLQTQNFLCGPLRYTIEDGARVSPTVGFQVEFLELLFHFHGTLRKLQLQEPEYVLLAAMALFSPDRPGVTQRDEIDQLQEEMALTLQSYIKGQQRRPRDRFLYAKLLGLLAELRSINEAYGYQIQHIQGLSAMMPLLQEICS

For `NC(=O)c1cnccn1`, the outcome in assay [1], in assay [2], in [3], in assay [4], in assay [5] and in [6] was inactive. Moreover, the compound was classed as inactive in [7], in [8], in assay [9], in assay [10], in assay [11] and in assay [12]. Also, the result in [13], in assay [14], in assay [15] and in assay [16] was inactive.
Turning to `CCCCCCCCCCOC(=O)c1ccccc1C(=O)OCCCCCCCC`, the compound was classed as inactive in assay [1], in [3], in assay [4], in assay [5], in [6] and in assay [17]. The outcome in assay [7], in [8], in assay [10], in assay [11], in [12] and in assay [13] was inactive. Moreover, the call in assay [15], in [18] and in assay [16] was inactive. For the same compound, in assay [2], the AC50 was 3.87 µM (active).
With `O=C(O)C1=NN(c2ccc(S(=O)(=O)O)cc2)C(=O)C1`, the compound was called inactive in [1], in assay [3], in [4], in [5], in assay [6] and in assay [17]. For the same compound, the result in assay [7], in [8], in assay [9], in assay [10], in assay [11] and in assay [14] was inactive. Also, the call in assay [15], in [18] and in assay [16] was inactive. Also, the AC50 in [2] is 45.8 µM (active).
In the case of `CCCCCCC(C)O` (stereo not given), the compound was classed as inactive in assay [1], in assay [2], in assay [3], in assay [4], in assay [5] and in assay [6]. Further, the compound was called inactive in assay [17], in [7], in assay [8], in [9], in [12] and in assay [15]. Besides, the result in assay [18] and in assay [16] was inactive.
Take `CC(C)(O)C(=O)c1ccc(OCCO)cc1`: the call in assay [1], in assay [2], in [3], in assay [4], in [5] and in assay [6] was inactive. Besides, the call in assay [17], in [8], in assay [9], in assay [11], in assay [15] and in [16] was inactive.
On to `CCCCCCCOC(C)=O`, for which the compound was called inactive in [1], in assay [3], in assay [4], in [5], in assay [6] and in assay [17]. For the same compound, the result in [8], in assay [9], in assay [10], in [11], in assay [12] and in assay [15] was inactive. Moreover, the AC50 is 31 µM (active) in [2] and 17.6 µM (active) in assay [14].
For the compound `Cc1cccc(C)c1`, the call in assay [1], in assay [3], in assay [4], in [5], in assay [6] and in assay [17] was inactive. Moreover, the compound was classed as inactive in assay [8], in assay [9], in assay [10], in assay [11], in assay [12] and in assay [15]. Moreover, the AC50 in [2] was 34.4 µM (active).
As for `NC(N)=NC(N)=NCCc1ccccc1`, the compound was classed as inactive in assay [1], in assay [2], in assay [3], in [4], in assay [5] and in [6]. The compound was classed as inactive in assay [17], in assay [7], in assay [8], in assay [9], in [10] and in assay [11]. Besides, the compound was classed as inactive in assay [14], in assay [15] and in [18].
For `CCCCCCCC1CCCC1=O` (stereo not given), the result in assay [1], in assay [3], in [4], in assay [5], in [6] and in assay [17] was inactive. In addition, the result in [7], in [8], in assay [9], in [10], in [11] and in [14] was inactive. The compound was called inactive in assay [15] and in assay [16]. The AC50 in assay [2] is 27.9 µM (active).
Take `CCCCC/C=C\C=C\C(=O)OCC`: the AC50 was 62.9 µM (active) in assay [1]; 1.51 µM (active) in [2]; 4.97 µM (active) in [3]; 28.4 µM (active) in assay [5]; 28.7 µM (active) in [6]; 74.2 µM (active) in assay [11]. The AC50 in assay [15] was 61.1 µM (active). The compound was called inactive in [4], in [17], in assay [7], in [8], in [9] and in assay [12]. Moreover, in [14], the outcome was inactive.

These data come from PubChem BioAssay (EPA / NIEHS).
